Bioassay records (PubChem BioAssay)
Only some compounds are listed: those with a hit (about 2.4% of all), similar ones and a draw of the others.
D2 PAM-1 = human D2 receptor positive allosteric modulation; P14416; 0.23% of 360,000 active; DiscoveRx D2 beta-arrestin cells, luminescence, 90 min; 100% = 57 uM dopamine signal; potentiation, % (concentration not given with the values); in the data active = potentiation above about 50%; inconclusive = mostly about 30% to 49%
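D2 cells co-treated with compound plus 50 nM dopamine (EC20) for 90 min at 37 deg C to detect potentiation. Beta-arrestin recruitment was read as enzyme-fragment luminescence after 1 h at ambient temperature. Full response was set by 57 uM dopamine.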
D2 ag-1 = D2 dopamine receptor (human) agonism; HEK293 T-REx D2 cells, calcium flux agonist mode; activation, % at 2 µM; 0.53% of 340,000 active; AID 485358;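 active = activation over 3 SD above normal in the single-dose calcium agonist read, cut at about 30% in these data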; note: 0% is about no effect
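Agonism scored from kinetic calcium signal (1 read/sec, 180 s) following compound pin transfer, after a 10 s baseline. Cells: HEK293 Trex line expressing inducible D2 receptor coupled to calcium, dye-loaded after overnight culture at 30 C.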
D2 PAM-2 = positive allosteric modulators of human D2 dopamine receptor; HEK293 T-REx D2, calcium flux, EC20 dopamine potentiation; potentiation, % at 10 µM; 0.34% of 340,000 active; AID 485347;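 active = potentiation over 3 SD above the plate norm, cut at about 30% in these data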; note: 0% is about no effect
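Potentiation of an EC20 dopamine calcium response measured kinetically over 180 s, after a preceding 180 s compound-only read flagging agonists. Cells: inducible Hek293 Trex D2 line, 4000/well, cultured overnight at 30 C before dye loading.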
D2 ag-2 = activates the human D2 dopamine receptor. P14416. DiscoveRx PathHunter D2 beta-arrestin, luminescence, 90 min; 100% = 57 uM dopamine signal. activation, % (concentration not given with the values). 0.084% of 360,000 active. AID 624465; in the data active = activation above about 40%; inconclusive = between about 15% and that limit
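DiscoveRx PathHunter D2 beta-arrestin cells (2,100/well) attached overnight, then compound-stimulated 90 min at 37 C in HBSS/10 mM HEPES/0.1% Tween-20 buffer; beta-galactosidase complementation read by luminescence after 1 h at ambient temperature. Dopamine 57 uM final (EC100) as control.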
D2 antag = D2 dopamine receptor (human) antagonism. inhibition, % at 10 µM. AID 485344. P14416. HEK293 TREx D2 cells, calcium flux, dopamine EC80. 2% of 340,000 active; in the data active = inhibition above about 30%; inactive = below that, where a call was filed; note: 0% is about no effect
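Antagonism is scored as inhibition of an EC80 dopamine-evoked calcium signal in a force-coupled, tetracycline-inducible HEK293 T-REx D2 line, with compound present 180 s before agonist.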
D3 arrestin ag = confirmation of human D3 dopamine receptor agonists, beta-arrestin. 4% of 2,300 active. DiscoveRx D3 beta-arrestin cells, luminescence, 90 min. shares compounds with D2 ag-1. Potency, µM (series often up to 76.9 µM), without a hit: top-dose activation, actives largely listed as activators;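 note: potency is the fitted concentration of half-maximal effect; 100% = dopamine control response; nearly all actives have a fitted effect of over 70% in size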
Target sequence (P35462 whole entry, looked up): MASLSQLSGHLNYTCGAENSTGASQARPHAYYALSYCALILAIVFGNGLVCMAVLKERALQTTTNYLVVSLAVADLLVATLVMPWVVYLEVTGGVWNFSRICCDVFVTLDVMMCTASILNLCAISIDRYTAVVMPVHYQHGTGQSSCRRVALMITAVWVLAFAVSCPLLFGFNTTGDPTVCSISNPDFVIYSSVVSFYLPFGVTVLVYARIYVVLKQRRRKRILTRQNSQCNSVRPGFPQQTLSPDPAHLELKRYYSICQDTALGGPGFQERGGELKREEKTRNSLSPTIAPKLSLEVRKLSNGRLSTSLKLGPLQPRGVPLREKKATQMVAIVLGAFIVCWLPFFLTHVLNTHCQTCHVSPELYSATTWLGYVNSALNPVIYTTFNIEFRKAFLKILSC
D2 ag-3 = activates human D2 dopamine receptor in D3 counterscreen. shares compounds with D2 ag-1. DiscoveRx PathHunter D2 beta-arrestin, luminescence, 90 min; response scale: percent relative to full dopamine signal. Potency, µM (top dose mostly 76.9 µM), inactives show top-dose activation, most hits filed as activators. 5.9% of 2,300 active; note: potency is the fitted concentration of half-maximal effect; % of control where 0% means no effect; nearly all actives have a fitted effect of over 70% in size
The depositor's hits bear a star; ? = inconclusive; . = no result shown. Unless noted, calls come from the whole dose curve; as a rule, active = well fitted activation curve with a large enough effect; inconclusive = small, poorly fitted or top-dose-only effect; inactive = flat fitted curve, though single readings scatter.

SMILES	D2 PAM-1	D2 ag-1	D2 PAM-2	D2 ag-2	D2 antag	D3 arrestin ag	D2 ag-3
CC(=O)c1ccc(OCC(O)CN2CCN(S(=O)(=O)c3c(C)cc(C)cc3C)CC2)cc1 (centres undefined)	-6	1	2	1	0	.	.
CCOCCCNC(=O)C(c1ccccc1)N(Cc1cccs1)C(=O)c1ccc(NC(C)=O)cc1 (centres undefined)	.	-1	2	.	.	.	.
CC1CN(CC(=O)Nc2ccc(Br)cn2)CC(C)O1 (centres undefined)	2	2	13	2	-19	.	.
O=C(c1cccc(NS(=O)(=O)c2ccc(Br)cc2)c1)N1CCN(c2ccccc2O)CC1	-23	1	-10	-5	3	9%	11%
O=C(CN1CCc2ccccc2C1)Nc1ccc(F)cc1	-3	0	7	1	-6	.	.
Cc1cc(C)c(OCC(O)CN2CCN(c3ccccn3)CC2)c(C)c1 (centres undefined)	?	79*	-26	48*	78*	0.079µM*	10µM*
Cc1cccc(NC(=O)C(Cc2ccccc2)n2cccc2)c1C (centres undefined)	.	.	-2	.	.	.	.
CC(=O)Nc1ccc(OCC(O)CN2CCN(c3ccc(F)cc3)CC2)cc1 (centres undefined)	-21	69*	-29	10	45*	14%	12%
C=CC[n+]1c(-c2ccc(Cl)cc2Cl)csc1Nc1c(C)n(C)n(-c2ccccc2)c1=O	-28	57*	-16	-7	49*	-48%	-10%
c1ccc(N2CCN(C3CCSC3)CC2)cc1 (centres undefined)	-18	41*	-35	4	18	-9%	10%
CC1(C)NC(=O)N(CC(=O)N2CCN(S(=O)(=O)c3cc(Cl)ccc3Cl)CC2)C1=O	2	.	7	-2	.	-9%	-3%
N#Cc1c2c(c(NCc3ccco3)n3c1nc1ccccc13)CCC2	-2	0	4	-2	0	.	.
COc1ccc(NC(=O)C(C)N2CCN(C)CC2)cc1 (centres undefined)	4	79*	-29	-2	-21	-2%	-2%
CCOc1ccc(NS(=O)(=O)c2c(C)nc3sc(C)c(C)n3c2=O)cc1	.	1	2	.	.	.	.
O=C(NCCCN1CCN(c2ccccc2F)CC1)C1CCCN(S(=O)(=O)c2cnc[nH]2)C1 (centres undefined)	12	68*	-19	-2	65*	?	15%
COc1ccc(NC(=O)C2=C(C)Nc3ncnn3C2c2sccc2C)cc1 (centres undefined)	.	0	5	.	.	.	.
Cc1ccc(CN2CC34C=CC(O3)C(C(=O)NCc3ccc5c(c3)OCO5)C4C2=O)cc1 (centres undefined)	0	.	.	-2	.	.	.
CCc1ccc(NC(=O)C(=O)NCCc2sc(-c3ccc(C)cc3)nc2C)cc1	.	2	4	.	.	.	.
CCOC(=O)c1cc(S(=O)(=O)N2CCN(Cc3ccccc3)CC2)cn1C	0	0	2	-2	-12	.	.
Cc1cc(-c2ccc(C)c(S(=O)(=O)NCCCN3CCN(c4ccccc4F)CC3)c2)on1	-8	70*	-24	11	76*	?	?
O=C(COc1ccc(F)cc1)OCc1cc(=O)n2nc(C3CC3)sc2n1	.	0	-16	.	.	.	.
CCS(=O)(=O)N1CC(=O)N(c2ccc(Cl)cc2C)C(C)(C(=O)NC2CCCCCC2)C1 (centres undefined)	.	0	-13	.	.	.	.
CN1CCc2c(sc(/N=C/c3cc(Cl)ccc3O)c2C#N)C1	26	88*	-36	52*	83*	-11%	10%
CSCCC(NC(=O)c1ccccc1)C(=O)Nc1ccncc1 (centres undefined)	-1	0	-7	3	-33	.	.
Cc1nn(-c2ccc(N3CCCCC3)nn2)c(C)c1CCC(=O)NCc1ccc(OC(C)C)cc1	.	1	7	.	.	.	.
SMILES	D2 PAM-1	D2 ag-1	D2 PAM-2	D2 ag-2	D2 antag	D3 arrestin ag	D2 ag-3
CC(C)C[C@H]1CN=C(Nc2ccccc2)N1CCc1cccc(F)c1	-31	.	.	-2	.	.	.
CCOC(=O)c1ccccc1NC(=O)Cn1c(=O)n(-c2cccc(C)c2)c(=O)c2c1c1cc(C)ccc1n2C	.	-1	-10	.	.	.	.
CC(=O)c1cccc(NC(=O)C(C)OC(=O)CCn2c(C)csc2=O)c1 (centres undefined)	-7	0	0	-2	-11	-6%	-3%
CC1(C)CC(=O)C=C(/C=C/c2ccccc2)C1	-15	-2	10	-4	-7	-5%	0%
CCOC(=O)c1ccc(N2CN(CCc3ccccc3)CNC2=S)cc1	-9	7	7	-2	-15	-5%	-4%
COc1ccccc1NC(=O)C1=C(C)Nc2nc3ccccc3n2C1c1ccccc1Cl (centres undefined)	.	.	9	.	.	.	.
CCOc1ccccc1NC(=O)CN1CCc2ccccc2C1	-6	3	-7	4	0	.	.
O=C(NCCN1CCN(c2ccccc2)CC1)Nc1cccc(Cl)c1	-8	75*	-30	?	73*	?	21%
COc1ccc(OCCN2CCN(C(=O)c3ccc(OC(F)F)c(OC)c3)CC2)cc1	1	11	11	3	-4	.	.
COc1ccc(CN2CCN(C(=O)CC(C)C)CC2)cc1	-8	38*	-4	-2	23	-2%	3%
COc1ccc(-c2c(C)c3ccc(O)c(CN4CCC(C)CC4)c3oc2=O)cc1OC	.	0	16	.	.	.	.
CNC[C@H](O)c1cccc(O)c1	5	77*	-28	2	91*	-1%	?
O=S(=O)(Nc1nc2ccccc2[nH]1)c1ccc2ccccc2c1	-6	56*	-19	0	1	-30%	0%
Brc1cccc(CN2CCN(c3ncccn3)CC2)c1	?	73*	-17	73*	85*	26%	11µM*
COc1ccc(OC)c(NC(=O)c2csnn2)c1	.	1	11	.	.	.	.
Nc1nc(CN2CCN(c3ccccn3)CC2)nc(Nc2ccc(Cl)cc2)n1	56*	90*	-28	41*	74*	-3%	18µM*
CCCCn1c(CNC(=O)C23CC4CC(CC(C4)C2)C3)nnc1SCC(=O)Nc1nnc(C)s1	-4	0	-4	-3	6	.	.
CCN1C=C(Cc2cccs2)C2=C(C1)C(c1cccs1)C(C#N)=C(N)O2 (centres undefined)	-18	44*	-31	-1	81*	-4%	0%
Nc1ccc(C(=O)N/N=C/c2cccc(Oc3ccccc3)c2)cc1	-8	-1	5	-1	31*	0%	1%
Cc1c(C(=O)Nc2ccc(F)cc2F)oc2ccc3c(c12)C(=O)CC(C)(C)O3	.	-1	3	.	.	.	.
OCCN1CCN(CCOc2cccc(Cl)c2)CC1	-29	33*	-23	3	76*	?	4%
